From PMC4336329 (PLoS ONE, 2015)
About 2,200 (0.71%) of roughly 310,000 compounds showed an effect of 50% or more. The effect is printed as a negative number. For the sample, strong results were picked, then their nearest neighbours and some compounds at random.

Each compound was assayed against human ether-à-go-go-related gene (hERG) potassium channel (human, UniProt Q12809) (assay: primary screen, population patch clamp on CHO cells stably expressing hERG; higher = less effect of the substance).
Chain of human ether-à-go-go-related gene (hERG) potassium channel (Q12809 whole entry, looked up): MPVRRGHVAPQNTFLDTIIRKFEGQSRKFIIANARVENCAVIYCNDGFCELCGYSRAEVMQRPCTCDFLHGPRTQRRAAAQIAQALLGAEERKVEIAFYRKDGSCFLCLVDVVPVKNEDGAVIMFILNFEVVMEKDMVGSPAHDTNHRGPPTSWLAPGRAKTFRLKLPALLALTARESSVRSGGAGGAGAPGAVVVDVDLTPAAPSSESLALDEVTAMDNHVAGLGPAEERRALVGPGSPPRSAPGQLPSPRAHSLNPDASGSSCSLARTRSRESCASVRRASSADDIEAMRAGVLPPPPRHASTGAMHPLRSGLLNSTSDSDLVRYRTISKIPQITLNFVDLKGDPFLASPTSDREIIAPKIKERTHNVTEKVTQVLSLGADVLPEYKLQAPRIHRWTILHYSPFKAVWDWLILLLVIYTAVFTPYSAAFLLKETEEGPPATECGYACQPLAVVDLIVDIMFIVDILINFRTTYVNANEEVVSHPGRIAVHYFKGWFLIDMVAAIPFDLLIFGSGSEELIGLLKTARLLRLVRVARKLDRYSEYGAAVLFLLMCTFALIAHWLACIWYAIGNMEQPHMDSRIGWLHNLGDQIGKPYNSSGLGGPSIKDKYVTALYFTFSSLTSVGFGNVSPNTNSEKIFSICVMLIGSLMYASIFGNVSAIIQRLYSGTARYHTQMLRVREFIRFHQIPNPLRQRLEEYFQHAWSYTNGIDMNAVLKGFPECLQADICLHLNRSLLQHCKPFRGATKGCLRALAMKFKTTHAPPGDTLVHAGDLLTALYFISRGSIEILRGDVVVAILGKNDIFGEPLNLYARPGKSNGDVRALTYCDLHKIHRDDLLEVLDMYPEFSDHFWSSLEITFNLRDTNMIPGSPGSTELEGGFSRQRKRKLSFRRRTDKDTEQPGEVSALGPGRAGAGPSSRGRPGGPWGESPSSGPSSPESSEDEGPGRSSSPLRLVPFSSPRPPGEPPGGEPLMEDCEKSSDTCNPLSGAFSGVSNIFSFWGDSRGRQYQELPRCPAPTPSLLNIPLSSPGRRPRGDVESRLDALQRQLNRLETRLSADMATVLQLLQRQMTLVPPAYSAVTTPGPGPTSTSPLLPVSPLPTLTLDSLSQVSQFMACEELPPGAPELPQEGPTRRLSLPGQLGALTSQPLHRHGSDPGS

Structure (SMILES) | hERG current change (%, negative = inhibition) at 1uM
COc1ccc(CCNC(=O)c2cc([N+](=O)[O-])ccc2N2CCOCC2)cc1 | 1.7%
CC1CCN(CC(=O)Nc2ccccc2C(=O)NC2CC2)CC1 | 5.31%
Cl.c1ccc(CNc2nc(N3CCN(Cc4ccccc4)CC3)nc3ccccc23)cc1 | 10.4%
COc1ccc(CC(=O)N2CCC(n3nccc3NC(=O)C3CC3)CC2)cc1 | 13.3%
CC(NC(=O)c1ccccc1)c1nc2ccccc2n1Cc1ccc(C#N)cc1 (centres unmarked) | -35.6%
O=C(Nc1ccccc1N1CCCCC1)c1cc(S(=O)(=O)N2CCOCC2)ccc1Cl | 7.72%
O=[N+]([O-])c1cccc(C(=NCc2ccccc2)NO)c1 | 15.5%
Cc1ccccc1C(=O)c1cccn1CC(=O)NCCCN1CCCCC1 | 0.894%
O=C(Nc1cccc(C(=O)O)c1)/C(=C\c1ccc2c(c1)OCO2)NC(=O)c1ccccc1 | 3.01%
NC(=O)c1oc2ccccc2c1NC(=O)c1ccc(F)cc1 | 11.1%
CCCCN(CCCC)CC(O)COc1ccccc1Br.Cl (centres unmarked) | 1.61%
CCOc1ccccc1N1CCN(c2nc3ccccc3nc2C(C#N)C(=O)OC(C)C)CC1 (centres unmarked) | 12.5%
O=C(COc1coc(CN2CCN(c3ccccc3)CC2)cc1=O)Nc1ccccc1 | 10.3%
Cc1ccc2nc3c(cc(C(=O)NCCc4ccccc4)c(=N)n3CCCN3CCOCC3)c(=O)n2c1 | -77.5%
Cc1cccn2c(=O)c(C=Nc3ccccc3)c(NCCO)nc12 | 6%
CCc1ccc(NC(=O)C(=O)NCCN2CCN(Cc3ccc([N+](=O)[O-])cc3)CC2)cc1 | -67.4%
O=c1c2cccc3c2c(nn1CN1CCOCC1)-c1ccccc1-3 | -15.3%
O=C(NCCc1ccccc1)/C(=C\c1ccccc1)NC(=O)c1ccco1 | 9.3%
O=C(CN(c1ccc([N+](=O)[O-])cc1)S(=O)(=O)c1ccccc1)N1CCCCC1 | -0.85%
N=c1c(S(=O)(=O)c2ccc(Br)cc2)cc2c(=O)n3ccccc3nc2n1Cc1ccco1 | 15.4%
COc1ccc(N2CCN(C(=O)CCCSc3nc4ccccc4[nH]3)CC2)cc1 | -29.6%
CCC(C)(C(=O)NC1CCCCC1)N(CC1CCCO1)C(=O)CNC(=O)c1ccccc1 (centres unmarked) | 9.5%
CCCCCCCNC(=O)C1(CC2CC(c3cccc(Br)c3)=NO2)CCN(C(=O)OC(C)(C)C)CC1 (centres unmarked) | 4.2%

Structure (SMILES) | hERG current change (%, negative = inhibition) at 1uM
COCCNC(=O)c1ccc(CSc2nc3ccccc3s2)cc1 | 3.95%
Cl.OC(COCc1cccs1)CN1CCCCCC1 (centres unmarked) | -5.74%
COc1ccc(Cl)cc1C(=O)N1CCC2(CC1)CC(=O)c1ccccc1O2 | -71.7%
CC1CCCCC1NC(=O)CN1C(=O)CSc2cc(S(=O)(=O)N3CCCCCC3)ccc21 (centres unmarked) | 7.3%
CCN(CC)S(=O)(=O)c1cccc(C(=O)Nc2ccc(C#N)cc2)c1 | -74%
CC(C)CCN1CCN(Cc2nc3ccccc3s2)CC1CCO (centres unmarked) | -8.09%
COc1ccc(NC(=O)CCN2CCN(C/C=C/c3ccccc3)CC2)cc1 | -37.8%
CCCCNC(=O)Cn1cnc2sc(C(=O)OCC)c(C)c2c1=O | 8.3%
CN(C)S(=O)(=O)N1CCC(Oc2cccc(C(=O)N3CCSCC3)c2)CC1 | 4.68%
COC(=O)c1cc2c(ccn2-c2ccc(F)cc2)n1Cc1ccc(OC)cc1 | 0.901%
Cc1cc(C)c(N2C(=O)C3C4CC(=O)C(c5ccccc54)C3C2=O)c(C)c1 (centres unmarked) | 3.35%
Cc1cccc(NC(=S)NCCN(C2CCCCC2)C2CCCC2)c1 | -1.59%
NS(=O)(=O)c1ccc(CNC(=O)c2cc(-c3cccnc3)nc3ccccc23)cc1 | 14.6%
O=[N+]([O-])c1ccc(S(=O)(=O)NCCN2CCOCC2)cc1 | 12.6%
Cc1ccc(Cn2ccnc2C(=O)Nc2ccccc2)cc1 | 9.01%
NS(=O)(=O)c1cccc2c1c([N+](=O)[O-])cc1nc([O-])c([O-])nc12.[Na+] | 20.2%
CCc1cc2c(=O)n(Cc3ccco3)c(SCC(=O)NC3CCS(=O)(=O)C3)nc2s1 (centres unmarked) | -29.7%
Cn1c(CCN2CCN(c3ccccn3)CC2)nc2cc(NC(=O)COc3ccc(Cl)cc3)ccc21 | 0.879%
O=C(NCCc1ccccc1)/C(=C\c1ccc([N+](=O)[O-])cc1)NC(=O)c1ccccc1 | 3.17%
CCCCCn1c(CN2CCN(C)CC2)nc2c1c(=O)n(C)c(=O)n2C | -5.24%
CCOC(=O)C1(Cc2ccc(Cl)cc2)CCN(C(=O)C2=NNC(=O)CC2)CC1 | -61.2%
CC(=O)Nc1cc(C(C)(C)C)c(O)c(C(C)(C)C)c1 | 13.4%
O=C(N/C(=C\c1ccccc1)C(=O)N1CCCCCC1)c1ccccc1 | 21.1%

Structure (SMILES) | hERG current change (%, negative = inhibition) at 1uM
CCOc1cc(/C=C2\C(=O)ON=C2c2ccccc2)ccc1OC | 17.4%
Cc1cc[n+](CC(=O)Nc2cc(C(F)(F)F)ccc2Cl)cc1.[Cl-] | 5.29%
CCCNC(=O)C1CCN(c2cc(-c3ccccc3)nc3ncnn23)CC1 | -65.6%
O=[N+]([O-])c1cc2c(cc1CN1CCN(c3ccc(F)cc3)CC1)OCO2 | 7.89%
COc1ccc(/C=N/NC(=O)c2ccncc2)cc1CN1CCN(c2ccc(F)cc2)CC1 | -54.2%
O=C(OCCN1C(=O)c2ccccc2C1=O)c1cccs1 | 11.9%
Cc1ccc2sc(NNC(=O)C3COc4ccccc4O3)nc2c1C (centres unmarked) | 9.9%
Cc1c(CCC(=O)NC2CC2)c(=O)oc2c(C)c(O)ccc12 | 22.9%
O=C(NCc1ccncc1)/C(=C/c1cccc([N+](=O)[O-])c1)NC(=O)c1ccccc1 | -31.2%
CN/C=C(/Cl)P(=O)(OC(C)C)OC(C)C | 11%
Cc1ccc2nc(N3CCN(C(=O)c4ccc(F)cc4)CC3)c(C#N)cc2c1 | -56.8%
CCOC(=O)C(C)Sc1nc2c(c(=O)[nH]c(=O)n2C)n1C/C=C(/C)Cl (centres unmarked) | -62.6%
COc1ccc(/C=N\NC(=O)c2cc(O)c(O)c(O)c2)cc1CN1CCN(c2ccc(F)cc2)CC1 | 10.4%
Cl.O=C(OCCN1CCOCC1)c1ccc2c(c1)OCCO2 | 8.19%
C=C(C)COc1ccc(-c2nc(N)ncc2Oc2ccc(OC)cc2)c(O)c1 | -5.45%
COc1cccc(-c2nc(CS(=O)(=O)CC(=O)NCCCN3CC(C)CC(C)C3)c(C)o2)c1 (centres unmarked) | -5.41%
CCc1ccc2oc(C(=O)N3CCN(c4ccc(OC)cc4)CC3)cc(=O)c2c1 | 1.45%
O=C(c1ccc2c(c1)OCO2)C1CCCN(Cc2cn[nH]c2-c2cccc(F)c2)C1 (centres unmarked) | -42.7%
Cl.OC(COCC1COc2ccccc2O1)CN1CCN(c2ccccc2)CC1 (centres unmarked) | -24.7%
CCC(=O)n1nc(-c2ccc(Cl)cc2)nc1NCc1ccccc1 | 8.9%
O=C(CSc1nnc(-c2ccc(Cl)cc2)n1Cc1ccco1)NCc1ccc2c(c1)OCO2 | -51.6%
COc1ccc(C(=O)C2CCCN(Cc3nc4ccccc4nc3C)C2)cc1OC (centres unmarked) | -83.3%
O=C(CCS(=O)(=O)Cc1ccccc1)N1CCN(c2ccc([N+](=O)[O-])cc2)CC1 | -81%

Structure (SMILES) | hERG current change (%, negative = inhibition) at 1uM
COc1cccc(CN2CC(C(=O)NCCCCc3ccccn3)CCC2=O)c1 (centres unmarked) | 7.17%
COc1ccc(NC(=O)C(=O)NCCN2CCN(C(=O)c3ccc(C)cc3)CC2)cc1 | -28.6%
O=C1c2ccccc2C(=O)N1CSc1ncccn1 | 1.65%
Cc1ccccc1C(=O)Nc1ccnn1C1CCN(Cc2cccnc2)CC1 | -48.9%
O=C(NC(CC(=O)N1CCN(c2ccccc2O)CC1)c1ccccc1)c1ccccc1Cl (centres unmarked) | -15.6%
COc1ccccc1Nc1ncnc2ccc(C)cc12 | 12.7%
O=C(OCc1ccc([N+](=O)[O-])cc1)c1cc(S(=O)(=O)N2CCCCC2)ccc1N1CCOCC1 | -77.9%
CC(OC(=O)C1CCCCC1)C(=O)Nc1ccc(S(N)(=O)=O)cc1 (centres unmarked) | 9.37%
C=C(C)c1cccc(C(C)(C)NC(=O)NC2CC(C)(C)NC(C)(C)C2)c1 | 7.67%
COc1ccc(C(=O)C2CCCN(Cc3cccn3-c3ccccn3)C2)c(OC)c1 (centres unmarked) | -82.9%
O=C(Oc1ccc(C(=S)N2CCOCC2)cc1)c1ccccc1 | 28.6%
CN1CCCN(CC(O)COCc2cccs2)CC1 (centres unmarked) | 5.43%
CSc1ccc(/C=N/N2CCN(Cc3ccccc3Cl)CC2)cc1 | 9.96%
COCCCn1c(=N)c(C(=O)NC2CCCCC2)cc2c(=O)n3ccccc3nc21 | -81.6%
O=C(NCCCN1CCCC1=O)c1ccc(Cl)c(S(=O)(=O)N2CCCCC2)c1 | 9.57%
O=C(NCc1ccco1)c1sc(=S)n2c1[nH]c(=O)c1ccccc12 | -4.07%
CCC(C)(C)n1nnnc1C(c1ccncc1)N1CCC(C)CC1 (centres unmarked) | -0.168%
CCOC(=O)Cn1c2c(c(=N)c3c1CCC3)CCCC2.Cl | 12.8%
CCOc1ccc(CN2CCC(n3nccc3NC(=O)CCCc3ccccc3)CC2)cc1 | -88.8%
Cl.OC(CN1C2=NCCN2c2ccccc21)c1ccccc1 (centres unmarked) | -5.32%
